Sampled rows, rich in hits. Any-hit rate of the full collection: about 2%.
DAGLB inh: diacylglycerol lipase beta (human) inhibition; Q8NCG7; AID 504411; inhibition, % at 5.17 µM; HEK293T DAGLB membrane lysate, EnzChek fluorogenic substrate; 0.059% of 340,000 active; in the data active = inhibition above about 34%;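 also: 0% = enzyme with vehicle and 100% = wells lacking enzyme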
NadD inh: inhibitors of Staphylococcus aureus NadD | AID 602399 | purified NadD enzyme, colorimetric absorbance read-out | 0.78% of 360,000 active | inhibition, % at 20 µM; in the data active = inhibition above about 26%
HGIII-sPLA2 inh: Blocks human group III sPLA2 activity; QFRET BODIPY PC-A2 liposome hydrolysis, fluorescence; AID 743126; Q9NZ20; inhibition, % at 12.2 µM; 0.56% of 370,000 active;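 active = inhibition above mean plus 3 SD of compounds lying within the high and low control bounds, cut at about 19% in these data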;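 also: 0% = median of test compound wells and 100% = no enzyme DMSO wells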
ARNT-TACC3 inh: disruptors of human ARNT/TACC3 interaction. 0.66% of 390,000 active. AID 623870. Q9Y6A5. AlphaScreen His-ARNT PAS-B/GST-TACC3 binding, luminescence; TACC3 fragment carries E629A point mutation. inhibition, % at 9.99 µM;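 active = mean inhibition of replicates at least 50% and at least half of replicates each reaching 50%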;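 also: 0% = complete ARNT plus TACC3 wells and 100% = ARNT alone without TACC3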
Neddyl block: inhibitors of human cullin neddylation; inhibition, % at 25 µM; 0.58% of 360,000 active; P61081+Q13564; TR-FRET cullin neddylation, biochemical; in the data active = inhibition above about 36%
Target sequence (P61081 whole entry, looked up): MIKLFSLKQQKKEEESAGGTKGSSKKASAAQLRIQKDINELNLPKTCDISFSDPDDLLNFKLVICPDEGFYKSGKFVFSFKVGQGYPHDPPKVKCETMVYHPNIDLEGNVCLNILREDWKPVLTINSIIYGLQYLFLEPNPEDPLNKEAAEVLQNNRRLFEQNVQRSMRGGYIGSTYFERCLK
Target sequence (Q13564 whole entry, looked up): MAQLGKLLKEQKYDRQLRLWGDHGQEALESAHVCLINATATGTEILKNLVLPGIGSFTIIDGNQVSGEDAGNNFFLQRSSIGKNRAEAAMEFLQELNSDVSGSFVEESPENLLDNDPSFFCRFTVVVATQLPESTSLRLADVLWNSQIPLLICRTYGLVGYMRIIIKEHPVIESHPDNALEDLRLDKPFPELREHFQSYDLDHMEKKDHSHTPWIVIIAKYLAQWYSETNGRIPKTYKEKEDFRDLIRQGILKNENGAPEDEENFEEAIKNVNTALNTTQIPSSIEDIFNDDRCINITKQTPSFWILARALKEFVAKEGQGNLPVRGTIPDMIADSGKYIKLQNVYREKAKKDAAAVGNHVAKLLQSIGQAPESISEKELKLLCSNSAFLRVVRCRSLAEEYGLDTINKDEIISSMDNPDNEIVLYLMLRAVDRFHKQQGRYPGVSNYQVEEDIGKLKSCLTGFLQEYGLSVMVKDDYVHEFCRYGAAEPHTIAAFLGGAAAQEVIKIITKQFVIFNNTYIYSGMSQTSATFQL
The depositor's hits bear a star; / = not tested or not shown.

SMILES	DAGLB inh	NadD inh	HGIII-sPLA2 inh	ARNT-TACC3 inh	Neddyl block
O=C(O)CC1S/C(=N/N=C/c2ccccn2)NC1=O (configuration not stated)	0	-2	0	71*	-9
C[C@@H]1CN([C@@H](C)CO)C(=O)c2cc(NC(=O)CCN3CCOCC3)ccc2O[C@H]1CN(C)S(=O)(=O)c1ccccc1	/	/	/	0	/
CN1c2ccc(Br)cc2[C@@H]2[C@@H](CCN2C(=O)Nc2ccccc2F)[C@@H]1CO	/	/	/	-12	/
Oc1cc(-c2cccnc2)cc2cccnc12	3	11	-6	65*	3
Nc1c(C(=O)N/N=C/c2ccc(Cl)cc2)cnn1-c1ccccc1	0	1	5	-7	3
C=C1c2cccc(O)c2C(O)=C2C(=O)[C@]3(O)C(O)=C(C(N)=O)C(=O)[C@@H](N(C)C)[C@@H]3[C@@H](O)[C@H]12	0	12	0	61*	5
O=C(Nc1nc2c(Cl)ccc(Cl)c2s1)C1CC1	3	-1	-7	4	-129
CO[C@@H]1CN(C)C(=O)c2ccc(NC(=O)C3CCOCC3)cc2OC[C@H](C)N(C)C[C@@H]1C	/	/	/	-7	/
C[C@@H]1CN([C@@H](C)CO)C(=O)c2cc(C#CC3CCCCC3)cnc2O[C@@H]1CN(C)C(=O)Cc1ccccn1	/	/	/	3	/
O=C(COC(=O)/C=C/c1ccccc1)Nc1ccc2c(c1)OCCO2	-6	-2	-3	36	-24
O=C(CCc1ccccc1O)N/N=C/c1ccc(Sc2cccc3cccnc23)o1	1	22	-34	66*	22
CO[C@H]1CN(C)C(=O)c2cc(NS(=O)(=O)c3ccccc3)ccc2OC[C@@H](C)N(Cc2nccs2)C[C@H]1C	/	/	/	-3	/
COc1cccc(/C=N/NC(=O)Cn2nc(C)c([N+](=O)[O-])c2C)c1O	1	-3	-11	65*	-3
C=CCNc1nc(Nc2ccc([N+](=O)[O-])cc2)nc(OCC)n1	2	2	5	5	5
CCCNC(=O)N[C@H]1CC[C@@H](CCn2cc(C3CCCC3)nn2)O[C@@H]1CO	/	/	/	12	/
C[C@H](CO)N1C[C@H](C)[C@H](CN(C)Cc2ccncc2)Oc2c(NC(=O)C3CC3)cccc2C1=O	/	/	/	20	/
CCCCC(=O)N1C/C=C\[C@H](c2ccc(OC)cc2)N(Cc2ccc(F)cc2)C(=O)[C@@H]1C	-3	-1	-3	8.3*	-6
Cc1ccccc1-c1ccc2c(c1)O[C@H](CN(C)C(=O)c1ccccn1)[C@H](C)CN([C@@H](C)CO)S2(=O)=O	/	/	/	1	/
C/C(=N\NC(=O)c1ccncc1)c1ccc(N2CCOCC2)cc1	-1	-5	-1	-1	4
O=C(NCc1cccc(F)c1)c1cccc2c1C(=O)c1ccc(N3CCC(Cc4ccccc4)CC3)cc1S2(=O)=O	-7	21	/	-6	-150
CCS(=O)(=O)Nc1ccc2c(c1)C(=O)N(C)C[C@@H](OC)[C@H](C)CN(Cc1ccccn1)[C@H](C)CO2	/	/	/	2	/
Nc1[nH]c(N=NC(=O)c2ccccc2O)c2ccccc12	-4	3	13	60*	-16
Cc1sc(NC(=O)c2ccco2)c(CN2CCN(c3ccccn3)CC2)c1C	-6	-5	/	7	45*
NNc1nc2c(Cl)ccc(Cl)c2s1	-2	-4	22*	3	0
O=C(N/N=C/c1cc(Cl)cc([N+](=O)[O-])c1O)c1cccc(S(=O)(=O)N2CCOCC2)c1	16	17	5	71*	-39
SMILES	DAGLB inh	NadD inh	HGIII-sPLA2 inh	ARNT-TACC3 inh	Neddyl block
COc1cc(C=c2c3ccccc3n3c2cc(-c2ccccc2)[n+]3C)cc(OC)c1OC	3	4	14	26	/
Cn1ncc(Cl)c1C(=O)N/N=C/c1ccccn1	-2	-3	1	66*	-6
C#CCOCCOCCOCCNc1nc(N2CCN(C(=O)CCCCCCCCCCNC(=O)[C@H]([C@@H](C)CC)n3cc(CCCCCN)nn3)CC2)nc(N2CCN(C(=O)CCCCCCCCCCNC(=O)[C@H]([C@@H](C)CC)n3cc(CCCCN=C(N)N)nn3)CC2)n1	-4	48*	/	-34	-11
O=C(Nc1ccc(Nc2cccnc2)cc1)c1c[nH]c2ccccc12	/	/	25*	/	/
CCN1C(=O)c2cccc3c(S(=O)(=O)NCc4ccccc4)ccc1c23	-1	-3	-8	/	57*
COCC(=O)N(C)C[C@@H]1Oc2ncc(-c3ccccc3C)cc2C(=O)N([C@H](C)CO)C[C@@H]1C	/	/	/	-9	/
CN(C)CC(=O)Nc1ccc2c(c1)[C@H]1C[C@H](CC(=O)NCc3ccc(Cl)cc3)O[C@H](CO)[C@H]1O2	/	/	/	0	/
Cc1cc(-n2c(C)cc(C(=O)COc3ccc4ccc(=O)oc4c3)c2C)no1	0	-1	0	3	55*
